{"source": "PubChem BioAssay (EPA / NIEHS)", "key": {"[1]": {"test": "ACEA_AR_agonist_AUC_viability: ACEA Biosciences xCELLigence Real-Time Cell Analysis on Androgen Receptor Agonism for Viability (AID 2283775);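 as to AC50: viability read 80 hours after compound addition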", "method_in_brief": "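Real-time impedance tracking of 22Rv1 growth, readings every 5 min for 5 h then hourly; area-under-curve viability endpoint at 80 hours, relative to DMSO. Compounds at eight concentrations, 1:4 steps, top 100 uM, n = 2.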"}, "[2]": {"test": "ACEA_AR_antagonist_AUC_viability: ACEA Biosciences xCELLigence Real-Time Cell Analysis on Androgen Receptor Antagonism for Viability (AID 2283776);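 also: hits lower the growth signal relative to DMSO meaning cytotoxicity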", "method_in_brief": "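22Rv1 human prostate cancer cells were seeded on electrode plates, monitored overnight, then exposed to eight 1:4 dilutions from 100 uM final. Impedance-based growth kinetics at 80 h gave an AUC viability endpoint normalized to DMSO.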"}, "[3]": {"test": "CEETOX_H295R_MTT_cell_viability: Viability Assessment in the CeeTox HT-H295R MTT Assay (AID 2283718; active = hit-call score of the fitted dose curve at least 0.9, where 1 is the maximum; inactive = score below 0.9;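 as to AC50: curve fitted both ways so AC50 may mark viability loss or gain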)", "method_in_brief": "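H295R cells prestimulated 48 h with 10 uM forskolin, then exposed 48 h to test chemical (0.1% DMSO final). Viability by MTT (0.5 mg/ml, 4 h, 37 C), absorbance 570/650 nm; percent change versus DMSO, bidirectional fit.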"}, "[4]": {"test_system": "zebrafish Estrogen Receptor (ESR2B), gene 317733", "test": "ATG_zfER2b_XSP1: Attagene TRANS-FACTORIAL Multi-Species (XSP1) HepG2 Assay for zebrafish Estrogen Receptor (ESR2B) (AID 2283773)", "method_in_brief": "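HepG2 cells transiently transfected with multiple GAL4-UAS reporter units expressing chimeric zebrafish ER2b-Gal4; 24 h chemical exposure with 3 nM 6-alpha-fluorotestosterone present. Reporter mRNA measured by RT-PCR and capillary electrophoresis; gain of signal fitted versus DMSO.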"}, "[5]": {"test_system": "frog Estrogen Receptor (ESR2), gene 100174814", "test": "ATG_frER2_XSP1: Attagene TRANS-FACTORIAL Multi-Species (XSP1) HepG2 Assay for frog Estrogen Receptor (ESR2) (AID 2283774)", "method_in_brief": "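HepG2 cells transiently transfected with GAL4-UAS multiplexed reporter units expressing chimeric NR-Gal4 proteins; reporter mRNA measured 24 h after dosing by RT-PCR, FAM labeling, HpaI digestion and capillary electrophoresis. Gain-of-signal relative to DMSO; 3 nM 6-alpha-fluorotestosterone present.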"}, "[6]": {"test": "Tanguay_ZF_120hpf_ActivityScore_legacy: (Legacy) Oregon State University Tanguay Lab 120 Hour Post-fertilization zebrafish Assay Score for Activity (AID 2283742)", "method_in_brief": "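Tropical 5D wild-type zebrafish embryos, dechorionated with pronase at 4 hpf, were exposed singly from 6 hpf to 120 hpf statically at 28C in 0.64% DMSO. Malformations and mortality were scored as binary by brightfield, with the activity score combining 18 morphology components.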"}}, "note": "Results filed as inconclusive are left out. Calls of active or inactive are those of the source. The calls were made as follows, unless noted: active = hit-call score of the fitted dose curve at least 0.9, where 1 is the maximum; inconclusive = response in the unintended direction; inactive = score below 0.9.", "data": [{"compound": "NCCN", "values": [{"measurement": "outcome", "setting": "[1]", "value": "inactive"}, {"measurement": "outcome", "setting": "[2]", "value": "inactive"}]}, {"compound": "NS(=O)(=O)O", "values": [{"measurement": "outcome", "setting": "[1]", "value": "inactive"}, {"measurement": "outcome", "setting": "[2]", "value": "inactive"}]}, {"compound": "Oc1cc2ccccc2cc1O", "values": [{"measurement": "outcome", "setting": "[3]", "value": "inactive"}]}, {"compound": "CCCCc1ccc2ccccc2c1S(=O)(=O)O", "values": [{"measurement": "AC50", "setting": "[1]", "value": "3.3 µM (active)"}, {"measurement": "outcome", "setting": "[2]", "value": "inactive"}]}, {"compound": "CCCCCCCCCC=CCC1CC(=O)OC1=O", "note": "(stereo unspecified)", "values": [{"measurement": "outcome", "setting": "[2]", "value": "inactive"}]}, {"compound": "CCCCCCCCCCCCOC(=O)c1cc(O)c(O)c(O)c1", "values": [{"measurement": "AC50", "setting": "[1]", "value": "7.6 µM (active)"}, {"measurement": "AC50", "setting": "[2]", "value": "3.44 µM (active)"}]}, {"compound": "CCCCCc1ccc(O)cc1", "values": [{"measurement": "outcome", "setting": "[3]", "value": "inactive"}]}, {"compound": "O=C(O)c1cccc(C(=O)O)n1", "values": [{"measurement": "outcome", "setting": "[2]", "value": "inactive"}]}, {"compound": "Cc1cc(C(C)(C)C)c(O)c(C(C)(C)C)c1", "values": [{"measurement": "outcome", "setting": "[1]", "value": "inactive"}, {"measurement": "AC50", "setting": "[2]", "value": "0.144 µM (active)"}]}, {"compound": "Cc1ccc(S(=O)(=O)O)cc1", "values": [{"measurement": "outcome", "setting": "[1]", "value": "inactive"}, {"measurement": "outcome", "setting": "[2]", "value": "inactive"}]}, {"compound": "NC(=NCCCCCCN=C(N)/N=C(\\N)Nc1ccc(Cl)cc1)/N=C(\\N)Nc1ccc(Cl)cc1", "values": [{"measurement": "AC50", "setting": "[1]", "value": "10.5 µM (active)"}, {"measurement": "AC50", "setting": "[2]", "value": "10.6 µM (active)"}]}, {"compound": "c1cnc2c(c1)ccc1cccnc12", "values": [{"measurement": "AC50", "setting": "[1]", "value": "3.4 µM (active)"}, {"measurement": "AC50", "setting": "[2]", "value": "3.57 µM (active)"}]}, {"compound": "Cc1ccc(C)c(S(=O)(=O)O)c1", "values": [{"measurement": "outcome", "setting": "[1]", "value": "inactive"}, {"measurement": "AC50", "setting": "[2]", "value": "0.221 µM (active)"}]}, {"compound": "Cc1cc(Cc2cc(C)cc(C(C)(C)C)c2O)c(O)c(C(C)(C)C)c1", "values": [{"measurement": "outcome", "setting": "[1]", "value": "inactive"}, {"measurement": "AC50", "setting": "[2]", "value": "21.4 µM (active)"}]}, {"compound": "CCCCCC(C)OC(=O)COc1ccc(Cl)c2cccnc12", "note": "(stereo unspecified)", "values": [{"measurement": "outcome", "setting": "[3]", "value": "inactive"}]}, {"compound": "C[C@]12CC[C@@H]3c4ccc(O)cc4CC[C@H]3[C@@H]1C[C@@H](O)[C@@H]2O", "values": [{"measurement": "AC50", "setting": "[3]", "value": "91.7 µM (active)"}, {"measurement": "AC50", "setting": "[4]", "value": "0.0143 µM (active)"}, {"measurement": "AC50", "setting": "[5]", "value": "0.0279 µM (active)"}, {"measurement": "AC50", "setting": "[2]", "value": "1.16 µM (active)"}]}, {"compound": "CCCCCCc1ccc(N)cc1", "values": [{"measurement": "outcome", "setting": "[1]", "value": "inactive"}, {"measurement": "outcome", "setting": "[2]", "value": "inactive"}]}, {"compound": "CCc1ccccc1O", "values": [{"measurement": "outcome", "setting": "[1]", "value": "inactive"}, {"measurement": "outcome", "setting": "[2]", "value": "inactive"}]}, {"compound": "CC(C)[C@@H]1CC[C@@H](C)C[C@H]1O", "values": [{"measurement": "outcome", "setting": "[1]", "value": "inactive"}, {"measurement": "AC50", "setting": "[2]", "value": "0.541 µM (active)"}]}, {"compound": "C/C=C/C(=O)C1=C(C)CCCC1(C)C", "values": [{"measurement": "outcome", "setting": "[3]", "value": "inactive"}]}, {"compound": "CC(O)COc1ccccc1", "note": "(stereo unspecified)", "values": [{"measurement": "outcome", "setting": "[1]", "value": "inactive"}, {"measurement": "outcome", "setting": "[2]", "value": "inactive"}]}, {"compound": "CCCCCCCCCCCCCCC", "values": [{"measurement": "outcome", "setting": "[6]", "value": "inactive"}]}, {"compound": "CCCCCCCCCCCC", "values": [{"measurement": "outcome", "setting": "[1]", "value": "inactive"}]}, {"compound": "Cc1cccc2c1ccc1ccccc12", "values": [{"measurement": "outcome", "setting": "[3]", "value": "inactive"}]}]}
